Assay results published in PubChem BioAssay.
The source made the active and inactive calls.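 Rule for the calls, unless noted: active = fluorescence slope higher than the sample average by over 3 SD (cut at about -0.22 in these data, passing the limit was not always enough); inactive = the rest.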

biological target: Dual specificity protein phosphatase 6 (Homo sapiens) (UniProt Q16828); assay: Primary imaging screen for DUSP6 inhibitors that restore phospho-Erk in transfected HeLa cells, chemical complementation (AID 609;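 active = compounds giving at least 50% inhibition in the cell-based MKP-3 phosphatase rescue imaging test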;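 note: phospho-Erk level distribution per well compared with pooled transfected vehicle control wells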); conditions: HeLa MKP-3 transfected, phospho-Erk imaging KS statistic; at 10 µM; stronger effect = higher value; cells stimulated with TPA for 15 min
Sequence (Q16828 whole entry, looked up): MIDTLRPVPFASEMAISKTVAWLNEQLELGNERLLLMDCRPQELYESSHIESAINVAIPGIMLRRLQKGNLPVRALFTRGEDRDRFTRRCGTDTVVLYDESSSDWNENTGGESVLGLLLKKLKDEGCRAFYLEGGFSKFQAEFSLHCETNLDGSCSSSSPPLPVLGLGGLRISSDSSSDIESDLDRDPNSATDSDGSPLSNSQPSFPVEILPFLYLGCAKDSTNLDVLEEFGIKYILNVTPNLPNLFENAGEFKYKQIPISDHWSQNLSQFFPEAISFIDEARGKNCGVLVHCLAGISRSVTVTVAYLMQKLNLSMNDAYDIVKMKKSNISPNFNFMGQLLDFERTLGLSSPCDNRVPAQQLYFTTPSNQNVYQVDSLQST

Structure (SMILES)	inhibition
COC(=O)c1ccc(C2/C(=C(\O)c3cccc(OC)c3)C(=O)C(=O)N2CCCN(C)C)cc1 (stereo unspecified)	7.21% (inactive)
Cc1cc(=O)oc(C)c1C(=O)n1nc(C)c2c1C[C@@H]1[C@H]2C1(C)C	15.9% (inactive)
CCN(CC)CCNc1ncnc2c1[nH]c1ccc(OC)cc12	3.42% (inactive)
Cn1c(=O)c2c(nc(Br)n2CCSc2nc3ccccc3o2)n(C)c1=O	17.4% (inactive)
CCc1ccc(-c2cn3nc(C)c(C)nc3n2)cc1	9.91% (inactive)
CCOC(=O)CSc1nc(N)c(C(=O)Nc2ccc(N(C)C)cc2)s1	1.98% (inactive)
CCN(CC)Cc1cc(C(C)=O)ccc1OCC(C)C	-5.62% (inactive)
Cn1c(NCc2ccccc2)nc2c1c(=O)n(Cc1ccc(Br)cc1)c(=O)n2C	13.9% (inactive)
CC12CCC(=O)N1c1c(sc3nc(N4CCOCC4)c4c(c13)CCCC4)C(=O)N2 (stereo unspecified)	5.42% (inactive)
CCOc1ccc(-c2nc(C#N)c(N3CCN(CC)CC3)o2)cc1	-2.69% (inactive)
NC(=O)CSc1nnc2n(-c3ccccc3)c(=O)c3c4c(sc3n12)CCCCC4	-2.59% (inactive)

biological target: Voltage-gated potassium channel subunit beta-2 (Rattus norvegicus) (UniProt P62483); assay: inhibitors of rat Kvbeta2 reductase activity – biochemical, NADPH fluorescence, primary screen (AID 622); conditions: recombinant KvBeta, 4-cyanobenzaldehyde reduction, at 10 µM, stronger effect = higher value;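 note: slope of raw intensity against log time taken from 70 to 1610 s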
Sequence (P62483 whole entry, looked up): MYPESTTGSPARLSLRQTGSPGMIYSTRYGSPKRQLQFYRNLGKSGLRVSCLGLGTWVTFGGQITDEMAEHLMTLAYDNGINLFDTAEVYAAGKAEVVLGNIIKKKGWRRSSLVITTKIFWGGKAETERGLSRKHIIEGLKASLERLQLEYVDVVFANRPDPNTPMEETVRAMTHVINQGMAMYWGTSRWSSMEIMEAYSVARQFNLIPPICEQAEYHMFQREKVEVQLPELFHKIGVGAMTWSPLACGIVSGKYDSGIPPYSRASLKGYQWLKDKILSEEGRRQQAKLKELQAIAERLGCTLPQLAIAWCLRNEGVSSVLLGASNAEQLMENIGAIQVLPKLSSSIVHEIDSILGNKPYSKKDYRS

Structure (SMILES)	fluorescence slope
Cc1cc(NC(CC(C)C)C(=O)O)nc(Cc2ccccc2)n1 (stereo unspecified)	-0.47 (inactive)
CSc1nc2[nH]c3c(c2c2nnnn12)CCCC3	-0.341 (inactive)
CCOc1ccc(N2C(=O)CC(N)C2=O)cc1 (stereo unspecified)	-0.462 (inactive)
Cc1nn2cnc3sc4c(c3c2nc1=O)CCCC4	-0.364 (inactive)
Nc1c(C(=O)NCc2ccco2)sc2nc(N3CCOCC3)c3c(c12)CCCC3	-0.0309 (active)
CC(NC(=O)Nc1ccc(O)cc1)(C(F)(F)F)C(F)(F)F	-0.461 (inactive)
Cc1cccc(-c2nnc3n2N=C(c2ccccc2)CS3)c1	-0.415 (inactive)
N#Cc1nc(COc2ccccc2)oc1N1CCCC1	-0.42 (inactive)
COCCn1c(SCc2c(F)cccc2Cl)nc2c1c(=O)[nH]c(=O)n2C	-0.44 (inactive)
Cn1c(=O)[nH]c(=O)c2c1nc(Br)n2CCSc1nnnn1-c1ccccc1	-0.384 (inactive)
Cn1c(N)c(C#N)c(C#N)c1-c1ccccc1	-0.339 (inactive)
CCOC(=O)CC(=O)CSc1nnc2sc3ccccc3n12	-0.427 (inactive)
CCc1nc(NC2CCCCC2)c(C#N)c2c1COC(C)(C)C2	-0.475 (inactive)
CCc1nc(N2CCOCC2)c(C#N)c2c1CCCC2	-0.482 (inactive)
COC(=O)c1ccc(C2/C(=C(\O)c3ccc4c(c3)OCCO4)C(=O)C(=O)N2CCCN(C)C)cc1 (stereo unspecified)	-0.442 (inactive)
C=CCOc1ccc(/C(O)=C2/C(=O)C(=O)N(CCCN3CCOCC3)C2c2ccccc2)cc1 (stereo unspecified)	-0.44 (inactive)
Cc1cc(=O)oc2ccc(OCC(=O)N3CCc4ccccc43)cc12	-0.478 (inactive)
Cc1ccc(NC(=O)Cn2nc(C)c3ccccc3c2=O)cc1	-0.496 (inactive)
O=C(c1ccccc1)n1c(=S)nc2ccccn21	-0.421 (inactive)
CCC(C)Nc1nc(OC)nc(N(C)C#N)n1 (stereo unspecified)	-0.431 (inactive)

Structure (SMILES)	fluorescence slope
Cc1[nH]nc(-c2ccc(O)cc2O)c1Oc1ccccc1	-0.433 (inactive)
O=C(NCCC1=CCCCC1)c1ccc(=O)oc1	-0.448 (inactive)
c1ccc(-n2ncc3c(N4CCCC4)ncnc32)cc1	-0.378 (inactive)
Cc1cc2c(c(=O)o1)C(CC(C)C)C(C#N)=C(N)O2 (stereo unspecified)	-0.436 (inactive)
O=c1cc(-c2ccco2)nc(-c2cccs2)o1	-0.561 (inactive)
O=C(Nc1nnc(SCc2ccccc2F)s1)c1ccco1	-0.502 (inactive)
CCN(CC)CCCN1C(=O)C(=O)/C(=C(/O)c2ccc(OC)cc2)C1c1ccco1 (stereo unspecified)	-0.471 (inactive)
Cn1c(=O)[nH]c2cc(Cl)cnc21	-0.492 (inactive)
C[N+]1(CCNC(=O)/C=N/O)CCCCC1	-0.42 (inactive)
COC(=O)c1ccc(C2/C(=C(\O)c3cccc(OC)c3)C(=O)C(=O)N2CCCN(C)C)cc1 (stereo unspecified)	-0.524 (inactive)
Cc1cc(=O)oc(C)c1C(=O)n1nc(C)c2c1C[C@@H]1[C@H]2C1(C)C	-0.403 (inactive)
CCN(CC)CCNc1ncnc2c1[nH]c1ccc(OC)cc12	-0.236 (inactive)
Cn1c(=O)c2c(nc(Br)n2CCSc2nc3ccccc3o2)n(C)c1=O	-0.346 (inactive)
CCc1ccc(-c2cn3nc(C)c(C)nc3n2)cc1	-0.0112 (inactive)
CCOC(=O)CSc1nc(N)c(C(=O)Nc2ccc(N(C)C)cc2)s1	-0.46 (inactive)
CCN(CC)Cc1cc(C(C)=O)ccc1OCC(C)C	-0.462 (inactive)
Cn1c(NCc2ccccc2)nc2c1c(=O)n(Cc1ccc(Br)cc1)c(=O)n2C	-0.47 (inactive)
CC12CCC(=O)N1c1c(sc3nc(N4CCOCC4)c4c(c13)CCCC4)C(=O)N2 (stereo unspecified)	-0.316 (inactive)
CCOc1ccc(-c2nc(C#N)c(N3CCN(CC)CC3)o2)cc1	-0.498 (inactive)
NC(=O)CSc1nnc2n(-c3ccccc3)c(=O)c3c4c(sc3n12)CCCCC4	-0.51 (inactive)
